Data from PubChem BioAssay AID1508601 (ICCB-Longwood Screening Facility, Harvard Medical School, 2020).
The campaign covered roughly 5,700 compounds. About 85 (1%) were called active. No stated cut-off is given here; in the data, active means p53-positive nuclei above about 36% (passing the limit was not always enough); inactive means the rest. This excerpt belongs to a sample that is enriched for actives.

Legend:
[1] = p53 stabilisation in HPV-positive human cells, imaging, p53-positive nuclei imaging, 24 h, 48 h (AID 1508601); conditions: 24/48 h
[2] = biological target: Cellular tumor antigen p53 (Homo sapiens) (UniProt P04637); experiment: as above; conditions: 24/48 h, stronger effect = higher value
Cellular tumor antigen p53 (Homo sapiens), sequence (P04637 whole entry, looked up): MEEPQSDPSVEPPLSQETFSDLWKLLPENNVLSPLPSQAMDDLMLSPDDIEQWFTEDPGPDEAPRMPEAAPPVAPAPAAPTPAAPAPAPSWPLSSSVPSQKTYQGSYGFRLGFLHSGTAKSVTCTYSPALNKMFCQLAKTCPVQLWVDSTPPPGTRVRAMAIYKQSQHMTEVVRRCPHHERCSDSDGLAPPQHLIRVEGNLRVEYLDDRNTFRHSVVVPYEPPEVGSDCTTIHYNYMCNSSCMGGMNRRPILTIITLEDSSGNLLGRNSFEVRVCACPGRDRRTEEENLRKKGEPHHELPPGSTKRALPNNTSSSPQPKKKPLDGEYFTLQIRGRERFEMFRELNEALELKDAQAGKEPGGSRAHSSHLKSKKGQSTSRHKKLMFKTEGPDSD

[3] = measured here: cell number at 24 h, Library stock concentration: 10 mM
[4] = measured here: cell number at 48 h, Library stock concentration: 10 mM
[5] = Library stock concentration: 10 mM
[6] = measured here: p53 positive nuclei at 24 h, Library stock concentration: 10 mM

**Q.** Which nuclei count, normalised ([1]; measured here: cell number at 24 h, Library stock concentration: 46 uM) does the source give for `COC(=O)C(NC(=O)c1cc(-c2ccccc2)nc2ccccc12)c1ccccc1` (stereo not given) here?
**A.** 105%

**Q.** What about the nuclei count, normalised ([1]; measured here: cell number at 24 h, Library stock concentration: 278 uM) of the same molecule?
**A.** 105%

**Q.** And the nuclei count, normalised ([1]; measured here: cell number at 24 h, Library stock concentration: 1.67 mM)?
**A.** 93.3%

**Q.** What about the nuclei count, normalised [1, 3] of the same molecule?
**A.** 96.9%

**Q.** And the nuclei count, normalised ([1]; measured here: cell number at 48 h, Library stock concentration: 46 uM)?
**A.** 111%

**Q.** And the nuclei count, normalised ([1]; measured here: cell number at 48 h, Library stock concentration: 278 uM)?
**A.** 107%

**Q.** What about the nuclei count, normalised ([1]; measured here: cell number at 48 h, Library stock concentration: 1.67 mM) of the same molecule?
**A.** 100%

**Q.** What about the nuclei count, normalised [1, 4] of the same molecule?
**A.** 103%

**Q.** What about the p53-positive nuclei, normalised ([2]; Library stock concentration: 46 uM) of the same molecule?
**A.** -0.241% (inactive)

**Q.** What about the p53-positive nuclei, normalised ([2]; Library stock concentration: 278 uM) of the same molecule?
**A.** -0.232% (inactive)

**Q.** And the p53-positive nuclei, normalised ([2]; Library stock concentration: 1.67 mM)?
**A.** -0.104% (inactive)

**Q.** What about the p53-positive nuclei, normalised [2, 5] of the same molecule?
**A.** 0.115% (inactive)

**Q.** What about the p53-positive nuclei, normalised ([2]; measured here: p53 positive nuclei at 24 h, Library stock concentration: 46 uM) of the same molecule?
**A.** -0.21%

**Q.** And the p53-positive nuclei, normalised ([2]; measured here: p53 positive nuclei at 24 h, Library stock concentration: 278 uM)?
**A.** -0.0834%

**Q.** And the p53-positive nuclei, normalised ([2]; measured here: p53 positive nuclei at 24 h, Library stock concentration: 1.67 mM)?
**A.** 0.359%

**Q.** And the p53-positive nuclei, normalised [2, 6]?
**A.** 0.069%

**Q.** For `CCC(C(C)O)n1ncn(-c2ccc(N3CCN(c4ccc(OCC5CO[C@@](Cn6cncn6)(c6ccc(F)cc6F)C5)cc4)CC3)cc2)c1=O` (stereo not given in full), which nuclei count, normalised ([1]; measured here: cell number at 24 h, Library stock concentration: 3.33 mM) is on record?
**A.** 91.3%

**Q.** What about the nuclei count, normalised ([1]; measured here: cell number at 48 h, Library stock concentration: 3.33 mM) of the same molecule?
**A.** 91.4%

**Q.** What about the p53-positive nuclei, normalised ([2]; Library stock concentration: 3.33 mM) of the same molecule?
**A.** -0.489% (inactive)

**Q.** What about the p53-positive nuclei, normalised ([2]; measured here: p53 positive nuclei at 24 h, Library stock concentration: 3.33 mM) of the same molecule?
**A.** -0.171%

**Q.** With `CCOC(=O)c1sc(NC(=O)c2ccco2)c(SC#N)c1C` as the molecule, how does the nuclei count, normalised ([1]; measured here: cell number at 24 h, Library stock concentration: 500 nM) read?
**A.** 118%

**Q.** And the nuclei count, normalised ([1]; measured here: cell number at 24 h, Library stock concentration: 1.5 uM)?
**A.** 119%

**Q.** And the nuclei count, normalised ([1]; measured here: cell number at 24 h, Library stock concentration: 4.6 uM)?
**A.** 115%

**Q.** And the nuclei count, normalised ([1]; measured here: cell number at 24 h, Library stock concentration: 13.7 uM)?
**A.** 107%

**Q.** And the nuclei count, normalised ([1]; measured here: cell number at 24 h, Library stock concentration: 41 uM)?
**A.** 124%

**Q.** And the nuclei count, normalised ([1]; measured here: cell number at 24 h, Library stock concentration: 123 uM)?
**A.** 109%

**Q.** And the nuclei count, normalised ([1]; measured here: cell number at 24 h, Library stock concentration: 370 uM)?
**A.** 113%

**Q.** What about the nuclei count, normalised ([1]; measured here: cell number at 24 h, Library stock concentration: 1.111 mM) of the same molecule?
**A.** 114%

**Q.** And the nuclei count, normalised ([1]; measured here: cell number at 24 h, Library stock concentration: 3.333 mM)?
**A.** 103%

**Q.** What about the nuclei count, normalised [1, 3] of the same molecule?
**A.** 97.4%

**Q.** And the nuclei count, normalised ([1]; measured here: cell number at 48 h, Library stock concentration: 500 nM)?
**A.** 111%

**Q.** And the nuclei count, normalised ([1]; measured here: cell number at 48 h, Library stock concentration: 1.5 uM)?
**A.** 109%

**Q.** What about the nuclei count, normalised ([1]; measured here: cell number at 48 h, Library stock concentration: 4.6 uM) of the same molecule?
**A.** 104%

**Q.** And the nuclei count, normalised ([1]; measured here: cell number at 48 h, Library stock concentration: 13.7 uM)?
**A.** 103%

**Q.** What about the nuclei count, normalised ([1]; measured here: cell number at 48 h, Library stock concentration: 41 uM) of the same molecule?
**A.** 110%

**Q.** And the nuclei count, normalised ([1]; measured here: cell number at 48 h, Library stock concentration: 123 uM)?
**A.** 106%

**Q.** And the nuclei count, normalised ([1]; measured here: cell number at 48 h, Library stock concentration: 370 uM)?
**A.** 110%

**Q.** And the nuclei count, normalised ([1]; measured here: cell number at 48 h, Library stock concentration: 1.111 mM)?
**A.** 112%

**Q.** And the nuclei count, normalised ([1]; measured here: cell number at 48 h, Library stock concentration: 3.333 mM)?
**A.** 106%

**Q.** What about the nuclei count, normalised [1, 4] of the same molecule?
**A.** 101%

**Q.** And the p53-positive nuclei, normalised ([2]; Library stock concentration: 500 nM)?
**A.** 0.102% (inactive)

**Q.** What about the p53-positive nuclei, normalised ([2]; Library stock concentration: 1.5 uM) of the same molecule?
**A.** -0.24% (inactive)

**Q.** What about the p53-positive nuclei, normalised ([2]; Library stock concentration: 4.6 uM) of the same molecule?
**A.** -0.158% (inactive)

**Q.** What about the p53-positive nuclei, normalised ([2]; Library stock concentration: 13.7 uM) of the same molecule?
**A.** -0.0345% (inactive)

**Q.** And the p53-positive nuclei, normalised ([2]; Library stock concentration: 41 uM)?
**A.** 0.07% (inactive)

**Q.** What about the p53-positive nuclei, normalised ([2]; Library stock concentration: 123 uM) of the same molecule?
**A.** 0.0394% (inactive)

**Q.** And the p53-positive nuclei, normalised ([2]; Library stock concentration: 370 uM)?
**A.** 0.143% (inactive)

**Q.** What about the p53-positive nuclei, normalised ([2]; Library stock concentration: 1.111 mM) of the same molecule?
**A.** 0.138% (inactive)

**Q.** And the p53-positive nuclei, normalised ([2]; Library stock concentration: 3.333 mM)?
**A.** 0.637% (inactive)

**Q.** And the p53-positive nuclei, normalised [2, 5]?
**A.** 1.1% (inactive)

**Q.** What about the p53-positive nuclei, normalised ([2]; measured here: p53 positive nuclei at 24 h, Library stock concentration: 500 nM) of the same molecule?
**A.** -0.0629%

**Q.** And the p53-positive nuclei, normalised ([2]; measured here: p53 positive nuclei at 24 h, Library stock concentration: 1.5 uM)?
**A.** -0.173%

**Q.** What about the p53-positive nuclei, normalised ([2]; measured here: p53 positive nuclei at 24 h, Library stock concentration: 4.6 uM) of the same molecule?
**A.** -0.116%

**Q.** What about the p53-positive nuclei, normalised ([2]; measured here: p53 positive nuclei at 24 h, Library stock concentration: 13.7 uM) of the same molecule?
**A.** -0.111%

**Q.** And the p53-positive nuclei, normalised ([2]; measured here: p53 positive nuclei at 24 h, Library stock concentration: 41 uM)?
**A.** -0.122%

**Q.** What about the p53-positive nuclei, normalised ([2]; measured here: p53 positive nuclei at 24 h, Library stock concentration: 123 uM) of the same molecule?
**A.** 0.00346%

**Q.** What about the p53-positive nuclei, normalised ([2]; measured here: p53 positive nuclei at 24 h, Library stock concentration: 370 uM) of the same molecule?
**A.** 0.0563%

**Q.** And the p53-positive nuclei, normalised ([2]; measured here: p53 positive nuclei at 24 h, Library stock concentration: 1.111 mM)?
**A.** 0.34%

**Q.** And the p53-positive nuclei, normalised ([2]; measured here: p53 positive nuclei at 24 h, Library stock concentration: 3.333 mM)?
**A.** 1.08%

**Q.** And the p53-positive nuclei, normalised [2, 6]?
**A.** 2.09%
